The text below walks through data of PubChem BioAssay (EPA / NIEHS).

Records with an inconclusive call do not appear. The source made the active and inactive calls. How the source made its calls: active means hit-call score of the fitted dose curve at least 0.9, where 1 is the maximum; inconclusive means response in the unintended direction; inactive means score below 0.9.

The target of this assay is Estrogen receptor (Homo sapiens) (UniProt P03372). Kind of assay: ATG_ERa_TRANS: Attagene TRANS-FACTORIAL HepG2 Assay for human Estrogen Receptor alpha (ERa) (AID 2282970). The settings on record: HepG2 Attagene TRANS ERa GAL4 reporter, mRNA. How it is done: ATG_TRANS is a cell-based, multiplexed-readout assay that uses HepG2, a human liver cell line, with measurements taken at 24 hours after chemical dosing in a 24-well plate.ATG_ERa_TRANS is one of 30 assay component(s) measured or calculated from the ATG_TRANS assay. It is designed to make measurements of mRNA induction, a form of inducible reporter, as detected with fluorescence intensity signals by Reverse transcription polymerase chain reaction (RT-PCR) and Capillary electrophoresis technology.Data from the assay component ATG_ERa_TRANS was analyzed into 1 assay endpoint. This assay endpoint, ATG_ERa_TRANS, was analyzed in the positive analysis fitting direction relative to DMSO as the negative control and baseline of activity. Using a type of inducible reporter, measures of mRNA for gain-of-signal activity can be used to understand the reporter gene at the transcription factor-level as they relate to the gene ESR1. Furthermore, this assay endpoint can be referred to as a primary readout, because this assay has produced multiple assay endpoints where this one serves a reporter gene function. To generalize the intended target to other relatable targets, this assay endpoint is annotated to the nuclear receptor intended target family, where the subfamily is steroidal.
Sequence of Estrogen receptor (Homo sapiens) (P03372 whole entry, looked up, the tested form may be a part): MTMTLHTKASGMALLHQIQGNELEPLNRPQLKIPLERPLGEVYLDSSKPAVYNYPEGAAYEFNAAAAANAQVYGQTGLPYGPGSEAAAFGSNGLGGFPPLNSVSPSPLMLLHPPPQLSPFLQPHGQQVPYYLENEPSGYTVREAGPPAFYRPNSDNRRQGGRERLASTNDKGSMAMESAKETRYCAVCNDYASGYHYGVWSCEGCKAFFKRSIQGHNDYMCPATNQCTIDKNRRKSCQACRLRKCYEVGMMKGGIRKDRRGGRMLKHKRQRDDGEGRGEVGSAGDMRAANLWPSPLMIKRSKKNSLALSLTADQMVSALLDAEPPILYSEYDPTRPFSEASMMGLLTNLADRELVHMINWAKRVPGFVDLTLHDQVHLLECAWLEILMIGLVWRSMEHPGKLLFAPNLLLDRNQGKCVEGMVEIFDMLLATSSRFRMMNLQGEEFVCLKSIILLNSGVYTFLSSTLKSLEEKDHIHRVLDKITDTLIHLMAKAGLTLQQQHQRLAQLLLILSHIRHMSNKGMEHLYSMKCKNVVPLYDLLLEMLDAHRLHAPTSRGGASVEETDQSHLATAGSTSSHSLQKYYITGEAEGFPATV
Human liver HepG2 cells are transiently transfected with multiple reporter transcription units (MRTUs) in 6-well plates using FuGene 6 reagent (Roche; 3 ml FuGene/1 mg DNA). The MRTU constructs are regulated by a cis-regulating element (promoter). […] A major difference between the CIS and TRANS system is that in CIS activities of endogenous TFs are measured, whereas the TRANS assay evaluates changes in activities of exogenous, chimeric NR-Gal4 proteins. […] At the end of 24 hour incubation, total RNA was isolated using TriZol reagent (Invitrogen). The isolated RNA is then reverse-transcribed using oligo(dT) primer and Mo-MLV reverse transcriptase (Invitrogen) with DNAse I (Ambion) treatment for 30 min. The one-tenth of the produced cDNA was amplified by PCR using Taq DNA polymerase (Invitrogen) and two reporter sequence-specific primers. The PCR products were fluorescently labeled by primer extension with 6-arboxyfluorescein (6-FAM) 5'-labeled reporter sequence-specific primer (2 min at 95 C, 20 s at 68 C and 10 min at 72 C) and these products were digested with 5U of HpaI (New England Biolabs) for 2h at 37 C. […] The raw capillary electrophoresis data was processed using Attagraph software (Attagene).
Consider `Cc1ccc(N)cc1O`, for which the call was inactive.

For the compound `CCn1nc(Cc2ccccc2)cc1C1CCN(C[C@H]2C[C@H](N(C)[C@@H](C(=O)O)C(C)C)C[C@@H]2c2cccc(F)c2)CC1`, the result was inactive.

On to `O=C(O)c1cccc(Oc2ccccc2)c1`, for which the compound was called inactive.

On to `Cn1c(=O)cc(Oc2ccc(F)cc2F)c2cnc(NCC(C)(C)O)nc21`, for which the result was inactive.

On to `CC(C)=CCCC(C)=CC=O`, for which the result was inactive.

The term AC50 denotes the midpoint of the concentration-response curve, whichever way the signal moves. As to `CC(C)=CCCC(C)CCO` (configuration not stated), the concentration at half-maximal activity (AC50) was 34 µM (active).

For the compound `COc1ccc2sc(C(=O)Nc3nnn[nH]3)c(OC(C)C)c2c1`, the AC50 is 59.3 µM (active).

In the case of `O=P(OC(CCl)CCl)(OC(CCl)CCl)OC(CCl)CCl`, the outcome was inactive.

Take `COc1cccc(-c2ccc(/C=C\CN3CCCCCC3)cc2Cl)c1`: the result was inactive.

For `CC(C)CCO`, the compound was classed as inactive.

Consider `O=c1n(CC2CO2)c(=O)n(CC2CO2)c(=O)n1CC1CO1` (configuration not stated), for which the result was inactive.

In the case of `COC(=O)c1ccccc1O`, the AC50 was 25.1 µM (active).

For the compound `COC(=O)c1c(Cl)c(Cl)c(C(=O)OC)c(Cl)c1Cl`, the outcome was inactive.

Turning to `Cn1cnc([N+](=O)[O-])c1Sc1ncnc2nc[nH]c12`, the AC50 was 46.1 µM (active).

As for `CCC(C)(C)C(=O)O[C@H]1C[C@@H](C)C=C2C=C[C@H](C)[C@H](CC[C@@H]3C[C@@H](O)CC(=O)O3)[C@H]21`, the call was inactive.

Take `CCOC(=O)COc1ccc2c(c1)CC(NCC(O)c1cccc(Cl)c1)CC2` (configuration not stated): the AC50 was 47.1 µM (active).

With `CC[C@H](C)C(=O)O[C@H]1C[C@@H](C)C=C2C=C[C@H](C)[C@H](CC[C@@H]3C[C@@H](O)CC(=O)O3)[C@H]21`, the result was inactive.

Take `O=c1[nH]c2ccc(S(=O)CCN3CCC(Cc4ccc(F)cc4)CC3)cc2o1` (configuration not stated): the compound was called inactive.

For `CC[C@H]1CC[C@H](NCc2cc3c(cc2OC)[C@H]2C[C@H]2C(=O)N3C)[C@H](c2ccccc2)N1`, the compound was called inactive.

As for `C=CC(=C)CCC=C(C)C`, the call was inactive.

Take `CCCCCCCCO`: the call was inactive.

Consider `O=C(NS(=O)(=O)/C=C/c1ccccc1)c1ccc(F)cc1Cl`, for which the outcome was inactive.

`C=CCCCCCCCCC(=O)O`: the compound was called inactive.

For `COc1ccc(-n2nc(C(F)F)cc2-c2ccc(S(C)=O)cc2)cc1` (configuration not stated), the result was inactive.

As to `CC/C(=C\C(=N/O)C(N)=O)C(C)[N+](=O)[O-]` (configuration not stated), the compound was called inactive.

Turning to `Cc1ccc(S(=O)(=O)O)cc1C`, the compound was classed as inactive.

Regarding `Nc1ccc(Nc2ccccc2)cc1`, the AC50 is 24.5 µM (active).
